# “And” between values parts separate entries of the source, which are not always exact repeats. Equal values may be shown once. The source holds several records for some structures; these can differ, active in one and inactive in another. The source made the active and inactive calls. Rule for the calls: active = hit-call score of the fitted dose curve at least 0.9, where 1 is the maximum; inactive = score below 0.9.
# Tests used:
# [1] = BSK_CASM3C_SRB: Viability Assessment in the BioMAP Diversity Plus: CASM3C Assay (AID 2283050); settings: primary human coronary artery smooth muscle cells;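 note: total protein by SRB staining as cytotoxicity measure in parallel cultures; cells exposed to compound for 24 h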
# [2] = read-out: Thrombomodulin, THBD (gene 7056); test: BSK_CASM3C_Thrombomodulin: BioMAP Diversity Plus: CASM3C Assay for Thrombomodulin Biomarker Activity (AID 2283051); settings: primary human coronary artery smooth muscle cells; actives raise or lower the signal;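 note: thrombomodulin protein level measured by ELISA 24 h after dosing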
# [3] = read-out: Tissue Factor, F3 (gene 2152); test: BSK_CASM3C_TissueFactor: BioMAP Diversity Plus: CASM3C Assay for Tissue Factor Biomarker Activity (AID 2283052); settings: primary human coronary artery smooth muscle cells; actives raise or lower the signal;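 note: cell surface tissue factor protein level read by ELISA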
# [4] = read-out: Interferon-gamma inducible Protein 10 (IP10), CXCL10 (gene 3627); test: BSK_hDFCGF_IP10: BioMAP Diversity Plus: hDFCGF Assay for Interferon-gamma inducible Protein 10 (IP10) Biomarker Activity (AID 2283053); settings: primary human foreskin fibroblasts; actives raise or lower the signal
# How it was run: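 Primary foreskin fibroblasts, human; 24 h compound exposure; IP-10 by ELISA; bidirectional fit vs DMSO.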
# [5] = read-out: Urokinase-type plasminogen activator receptor (uPAR), PLAUR (gene 5329); test: BSK_CASM3C_uPAR: BioMAP Diversity Plus: CASM3C Assay for Urokinase-type plasminogen activator receptor (uPAR) Biomarker Activity (AID 2283054); settings: primary human coronary artery smooth muscle cells; actives raise or lower the signal;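 note: cell-surface uPAR protein level quantified by ELISA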
# [6] = read-out: Vascular cell adhesion molecule 1 (VCAM1), VCAM1 (gene 7412); test: BSK_CASM3C_VCAM1: BioMAP Diversity Plus: CASM3C Assay for Vascular cell adhesion molecule 1 (VCAM1) Biomarker Activity (AID 2283055); settings: primary human coronary artery smooth muscle cells; actives raise or lower the signal;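 note: VCAM-1 protein level quantified by ELISA on the cells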
# [7] = read-out: Collagen III, COL3A1 (gene 1281); test: BSK_hDFCGF_CollagenIII: BioMAP Diversity Plus: hDFCGF Assay for Collagen III Biomarker Activity (AID 2283056); settings: primary human foreskin fibroblasts; actives raise or lower the signal
# How it was run: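 ELISA readout of Collagen III in human dermal (foreskin) fibroblasts, taken 24 h post-treatment. Gain or loss relative to DMSO vehicle fitted in both directions.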
# [8] = read-out: Epidermal growth factor receptor (EGFR), EGFR (gene 1956); test: BSK_hDFCGF_EGFR: BioMAP Diversity Plus: hDFCGF Assay for Epidermal growth factor receptor (EGFR) Biomarker Activity (AID 2283057); settings: primary human foreskin fibroblasts; actives raise or lower the signal
# How it was run: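 hDFCGF system, primary human foreskin fibroblasts; compound 24 h; EGFR measured by ELISA; DMSO = negative control/baseline; bidirectional fitting.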
# [9] = read-out: Interleukin-8 (IL8), CXCL8 (gene 3576); test: BSK_hDFCGF_IL8: BioMAP Diversity Plus: hDFCGF Assay for Interleukin-8 (IL8) Biomarker Activity (AID 2283058); settings: primary human foreskin fibroblasts; actives raise or lower the signal
# How it was run: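 IL-8 levels read by ELISA at 24 hours after dosing human skin fibroblast cultures. Parallel SRB staining assessed overt cytotoxicity, and gain or loss of signal was fitted against DMSO control.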
# [10] = BSK_hDFCGF_Proliferation: Cell Proliferation Assessment in the BioMAP Diversity Plus: hDFCGF Assay (AID 2283059); settings: primary human foreskin fibroblasts;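 note: curves fitted for both rise and fall of signal versus DMSO baseline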
# How it was run: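 Primary human foreskin fibroblasts, sub-confluent; […]; 10% TCA fix, 0.1% SRB stain, A560 total protein. Gain/loss fitted bidirectionally vs DMSO control.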
# [11] = read-out: Macrophage colony-stimulating factor (MCSF), CSF1 (gene 1435); test: BSK_hDFCGF_MCSF: BioMAP Diversity Plus: hDFCGF Assay for Macrophage colony-stimulating factor (MCSF) Biomarker Activity (AID 2283060); settings: primary human foreskin fibroblasts; actives raise or lower the signal
# How it was run: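 M-CSF levels read by ELISA at 24 h post-dosing in human skin fibroblasts. Parallel cultures stained with SRB assessed cytotoxicity at the same time point; response fitted in both directions against the DMSO baseline.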
# [12] = BSK_hDFCGF_SRB: Viability Assessment in the BioMAP Diversity Plus: hDFCGF Assay (AID 2283061); settings: primary human foreskin fibroblasts;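 note: cells exposed to compound for 24 h before the read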
# How it was run: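 Viability was read as total protein: after 10% TCA fixation, wells were stained with 0.1% sulforhodamine B and read at 560 nm. Primary human foreskin fibroblasts were dosed for 24 h, with bidirectional fitting versus DMSO.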
# [13] = read-out: TIMP metallopeptidase inhibitor 1 (TIMP1), TIMP1 (gene 7076); test: BSK_hDFCGF_TIMP1: BioMAP Diversity Plus: hDFCGF Assay for TIMP metallopeptidase inhibitor 1 (TIMP1) Biomarker Activity (AID 2283062); settings: primary human foreskin fibroblasts; actives raise or lower the signal
# How it was run: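 TIMP-1 measured by ELISA 24 h after chemical dosing of primary human skin fibroblasts, with gain or loss fitted relative to DMSO. Parallel SRB staining (560 nm) monitored overt cytotoxicity.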
# [14] = read-out: Monokine induced gamma interferon (MIG), CXCL9 (gene 4283); test: BSK_hDFCGF_MIG: BioMAP Diversity Plus: hDFCGF Assay for Monokine induced gamma interferon (MIG) Biomarker Activity (AID 2283063); settings: primary human foreskin fibroblasts; actives raise or lower the signal
# How it was run: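 Human primary foreskin fibroblasts in the hDFCGF system, exposed to test chemical for 24 h; MIG measured by ELISA. Bidirectional curve fitting against DMSO negative control as activity baseline.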
# [15] = read-out: Matrix Metallopeptidase 1 (MMP1), MMP1 (gene 4312); test: BSK_hDFCGF_MMP1: BioMAP Diversity Plus: hDFCGF Assay for Matrix Metallopeptidase 1 (MMP1) Biomarker Activity (AID 2283064); settings: primary human foreskin fibroblasts; actives raise or lower the signal
# How it was run: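 Primary human foreskin fibroblasts exposed to chemicals for 24 h; MMP1 measured by ELISA. Cytotoxicity tracked by SRB staining in parallel cultures; bidirectional fit relative to DMSO.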
# [16] = read-out: Vascular cell adhesion molecule 1 (VCAM1), VCAM1 (gene 7412); test: BSK_hDFCGF_VCAM1: BioMAP Diversity Plus: hDFCGF Assay for Vascular cell adhesion molecule 1 (VCAM1) Biomarker Activity (AID 2283065); settings: primary human foreskin fibroblasts; actives raise or lower the signal;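 for AC50: VCAM-1 protein level quantified by ELISA after 24 h chemical exposure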
# How it was run: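 ELISA readout of VCAM-1 on human dermal fibroblast primary cultures, 24 h after chemical exposure. Gain or loss of signal fitted in both directions against DMSO baseline.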
# [17] = read-out: Plasminogen activator inhibitor-1 (PAI1), SERPINE1 (gene 5054); test: BSK_hDFCGF_PAI1: BioMAP Diversity Plus: hDFCGF Assay for Plasminogen activator inhibitor-1 (PAI1) Biomarker Activity (AID 2283066); settings: primary human foreskin fibroblasts; actives raise or lower the signal
# How it was run: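 Primary dermal fibroblasts (human foreskin), hDFCGF system; compound 24 h; PAI-1 by ELISA; bidirectional fit vs DMSO control.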
# [18] = read-out: Interferon-gamma inducible Protein 10 (IP10), CXCL10 (gene 3627); test: BSK_KF3CT_IP10: BioMAP Diversity Plus: KF3CT Assay for Interferon-gamma inducible Protein 10 (IP10) Biomarker Activity (AID 2283068); settings: primary human keratinocytes with fibroblasts; actives raise or lower the signal
# How it was run: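 In a primary skin co-culture of keratinocytes and fibroblasts, IP-10 is quantified by ELISA at 24 h after dosing. SRB staining of parallel wells monitors overt toxicity. Curves are fitted both directions against DMSO.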
# [19] = BSK_KF3CT_SRB: Viability Assessment in the BioMAP Diversity Plus: KF3CT Assay (AID 2283069); settings: primary human keratinocytes with fibroblasts;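 note: total protein by sulforhodamine B staining as a cytotoxicity measure; read 24 h after compound addition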
# How it was run: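 Human keratinocyte and foreskin fibroblast co-culture exposed to chemical for 24 h. Total protein measured in parallel cultures by 0.1% sulforhodamine B staining after 10% TCA fixation, read at 560 nm; bidirectional fit relative to DMSO.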
# [20] = read-out: Intercellular Adhesion Molecule 1 (ICAM1), ICAM1 (gene 3383); test: BSK_KF3CT_ICAM1: BioMAP Diversity Plus: KF3CT Assay for Intercellular Adhesion Molecule 1 (ICAM1) Biomarker Activity (AID 2283067); settings: primary human keratinocytes with fibroblasts; actives raise or lower the signal
# How it was run: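 Cell-surface ICAM-1 was measured by ELISA 24 h after dosing primary human skin keratinocytes co-cultured with fibroblasts. Parallel SRB staining tracked overt cytotoxicity. Gain or loss of signal was fitted relative to DMSO.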
compound,measurement,setting,value
FC(F)(F)C(F)(F)CNCC(F)(F)C(F)(F)F,outcome,[1],inactive
same,outcome,[2],inactive
same,outcome,[3],inactive
same,outcome,[4],inactive
same,outcome,[5],inactive
same,outcome,[6],inactive
same,outcome,[7],inactive
same,AC50,[8],7.57 µM (active)
same,outcome,[8],inactive
same,outcome,[9],inactive
same,outcome,[10],inactive
same,outcome,[11],inactive
same,outcome,[12],inactive
same,outcome,[13],inactive
same,outcome,[14],inactive
same,outcome,[15],inactive
same,outcome,[16],inactive
same,outcome,[17],inactive
same,outcome,[18],inactive
same,outcome,[19],inactive
OCC(F)(F)C(F)(F)C(F)(F)F,outcome,[1],inactive
same,outcome,[2],inactive
same,outcome,[3],inactive
same,outcome,[4],inactive
same,outcome,[5],inactive
same,outcome,[6],inactive
same,outcome,[7],inactive
same,outcome,[8],inactive
same,outcome,[9],inactive
same,outcome,[10],inactive
same,outcome,[11],inactive
same,outcome,[12],inactive
same,outcome,[13],inactive
same,outcome,[14],inactive
same,outcome,[15],inactive
same,outcome,[16],inactive
same,outcome,[17],inactive
same,outcome,[18],inactive
same,outcome,[19],inactive
Oc1ccc(Nc2ccccc2)cc1,outcome,[1],inactive
same,AC50,[2],5.45 µM (active)
same,AC50,[3],11 µM (active)
same,outcome,[4],inactive
same,outcome,[5],inactive
same,outcome,[6],inactive
same,outcome,[7],inactive
same,outcome,[8],inactive
same,outcome,[9],inactive
same,AC50,[10],26.5 µM (active)
same,outcome,[11],inactive
same,outcome,[12],inactive
same,outcome,[13],inactive
same,outcome,[14],inactive
same,outcome,[15],inactive
same,AC50,[16],3.97 µM (active)
same,AC50,[17],17.1 µM (active)
same,outcome,[18],inactive
same,outcome,[19],inactive
FC(F)(F)C(F)(F)C(F)(F)CI,outcome,[1],inactive
same,outcome,[2],inactive
same,outcome,[3],inactive
same,outcome,[4],inactive
same,outcome,[5],inactive
same,outcome,[6],inactive
same,outcome,[7],inactive
same,outcome,[8],inactive
same,outcome,[9],inactive
same,outcome,[10],inactive
same,outcome,[11],inactive
same,outcome,[12],inactive
same,outcome,[13],inactive
same,outcome,[14],inactive
same,outcome,[15],inactive
same,outcome,[16],inactive
same,outcome,[17],inactive
same,outcome,[18],inactive
same,outcome,[19],inactive
C=CC(=O)OCC(F)(F)C(F)(F)C(F)(F)C(F)(F)COC(=O)C=C,AC50,[1],43 µM (active) and 43.7 µM (active)
same,outcome,[2],inactive
same,AC50,[3],52.7 µM (active) and 47.5 µM (active)
same,AC50,[4],8.28 µM (active) and 8.38 µM (active)
same,AC50,[5],48.9 µM (active) and 50 µM (active)
same,AC50,[6],17.7 µM (active) and 19.7 µM (active)
same,outcome,[7],inactive
same,AC50,[8],30 µM (active)
same,outcome,[8],inactive
same,AC50,[9],11.5 µM (active) and 14.4 µM (active)
same,AC50,[10],2.13 µM (active) and 1.2 µM (active)
same,AC50,[11],5.29 µM (active) and 5.49 µM (active)
same,AC50,[12],8.52 µM (active) and 8.25 µM (active)
same,AC50,[13],8.88 µM (active) and 9.2 µM (active)
same,AC50,[14],3.49 µM (active) and 3.32 µM (active)
same,AC50,[15],17.1 µM (active) and 17.3 µM (active)
same,AC50,[16],3.41 µM (active) and 3.27 µM (active)
same,AC50,[17],8.89 µM (active) and 8.86 µM (active)
same,AC50,[20],23 µM (active) and 24.1 µM (active)
same,AC50,[18],19.3 µM (active) and 20.9 µM (active)
same,AC50,[19],41.7 µM (active) and 43.2 µM (active)

# From PubChem BioAssay (EPA / NIEHS)
